Inconclusive results are not listed. A number with no mark means an inactive call. The source made the active and inactive calls. Calls come from the whole dose curve; as a rule, active = well fitted inhibition curve with a large enough effect in the repeat runs; inconclusive = weak or mixed curves, or effect the other way; inactive = no such curve, though single readings can be large or run the other way.
Each compound was assayed against Nuclear receptor ROR-gamma (Homo sapiens) (UniProt P51449) (assay: qHTS assay to identify small molecule antagonists of the retinoid-related orphan receptor gamma (ROR-gamma) signaling pathway (AID 1159521; note: nearly all actives have a fitted effect of over 50% in size; for activity change, negative = inhibition: top concentration of the series differs between compounds)). Settings: Tet-on RORgamma CHO cells, RORE-luciferase, 16 h; series mostly up to 92.4 µM; activity change, negative = inhibition: at the top concentration.
Excerpt: U.S. Tox21 Program National Center for Advancing Translational Sciences [NCATS] NIH Chemical Genomics Center [NCGC] U.S. Environmental Protection Agency [EPA] National Institutes of Environmental Health Sciences [NIEHS] National Toxicology Program [NTP] U.S. Food and Drug Administration [FDA] Tox21 Assay Overview: Nuclear steroid hormone receptors are involved in many biological processes including inflammatory responses, cell proliferation, and apoptosis. Environmental factors or compounds disrupting these nuclear receptor pathways and gene expression may promote susceptibility to immunotoxicants and autoimmune diseases. One important group of these expression factors are the retinoid-related orphan receptors. To assess compounds that may interfere with the retinoid-related orphan receptor gamma (ROR-gamma) transcription factor, a cell-based luciferase assay was used. The CHO cell-based assay utilizes a TET-inducible ROR expression factor and ROR response element-LUC reporter gene. Reporter gene activity was induced using Doxycycline Hyclate and measured after 16 hr incubation. Tet-on ROR gamma CHO cells were used to screen against the Tox21 10K compound library for ROR gamma antagonists by quantification of decreased reporter gene activity in terms of decreased luminescence.
Tox21 Assay Protocol Summary: Tet-on ROR gamma CHO cells were dispensed at 1,000 cells in 4 uL of culture medium per well into white wall/solid bottom 1536-well plates using a Multidrop Combi (Thermo Scientific, Waltham, MA) dispenser. Following incubation at 37 C and 5% CO2 for 4 hr, 23 nL of compounds dissolved in DMSO, positive controls or DMSO only were transferred by a Pintool station (Kalypsys, San Diego, CA) and after 2 hr incubation at 37 C, one ul of 1 uM (final concentration) of Doxycycline Hyclate was added to all the wells by using a Flying Reagent Dispenser (FRD) (Aurora Discovery, San Diego, CA). After 16 hr incubation at 37 C and 5% CO2, 5 uL of ONE-Glo reagent (Promega Corporation, Madison, WI) was added to each assay plate using FRD. After 30 min incubation at room temperature, luminescence was quantified on a ViewLux plate reader (Perkin Elmer, Waltham, MA).
% is set by controls: 0 for no effect and ±100 for the full control effect; potency is the fitted concentration of half-maximal effect.

Structure (SMILES) | activity change, negative = inhibition | Potency
CCCCCCCCC(=O)OCC(C)OC(=O)CCCCCCCC (stereo not given) | 11.6% | 
CCc1cnc(C(=O)O)c(C(=O)O)c1 | 6.76% | 
C[C@H](N)C(=O)N[C@@H](C)C(=O)NC1[C@H]2CN(c3nc4c(cc3F)c(=O)c(C(=O)O)cn4-c3ccc(F)cc3F)C[C@@H]12 (stereo not given in full) | 173% [at 42.5 µM] | 
CCCc1ccc(OC)cc1 | -1.44% | 
CCOC(=O)CC(O)(CC(=O)OCC)C(=O)OCC | -6.24% | 
Nc1ccc(C(=O)Oc2ccccc2)c(O)c1 | 122% [at 42.5 µM] | 
[O-][n+]1ccc(Cl)cc1 | -3.52% | 
CCC(C(=O)O)c1ccc(N2Cc3ccccc3C2=O)cc1 (stereo not given) | 157% [at 42.5 µM] | 
NC(=O)c1ccccc1 | 31.6% | 
C/C(=C(\CCO)SS/C(CCO)=C(\C)N(C=O)Cc1cnc(C)nc1N)N(C=O)Cc1cnc(C)nc1N | 43.4% [at 42.5 µM] | 
C=C[Si](OCC)(OCC)OCC | 7.78% | 
CCc1ccc(C(=O)C(C)CN2CCCCC2)cc1 (stereo not given) | 3.67% [at 42.5 µM] | 
CCCC1CCCC(=O)O1 (stereo not given) | -12.4% | 
O=c1c2ccccc2oc2ccccc12 | 66.4% | 
CC(C)(C)NCC(O)COc1ccc(NC(=O)NC2CCCCC2)cc1 (stereo not given) | 7.27% [at 42.5 µM] | 
CCCCC(CC)COCCC#N (stereo not given) | 10.3% | 
Cc1cc(C)c(C)c(O)c1 | -6.6% | 
O=C1c2ccccc2C(=O)c2c1ccc(O)c2O | 71.7% [at 42.5 µM] | 
C=CC(C)(O)CC/C=C(/C)CCC=C(C)C (stereo not given) | -0.365% | 
CCC(C)CCCC(C)(C)O (stereo not given) | 5.99% | 

Structure (SMILES) | activity change, negative = inhibition | Potency
COc1cccc([C@H](O)C2CCN(CCc3ccc(F)cc3)CC2)c1OC | -25.1% | 
Clc1ccccc1-c1nc(-c2ccncc2)no1 | 82% [at 42.5 µM] | 
Nc1ccc(-c2ccc(F)cc2)cc1 | 38.9% | 
CC1=C(C)C(=O)C(CCCCC#CCCCC#CCO)=C(C)C1=O |  | 29.8 µM (active)
CO[C@@H]1[C@@H](O[C@@H]2O[C@H](C)[C@@H](O[C@H]3C[C@@](C)(O)[C@@H](O)[C@H](C)O3)[C@H](N(C)C)[C@H]2O)[C@@H](CC=O)C[C@@H](C)[C@@H](O[C@@H]2CC[C@H](N(C)C)[C@@H](C)O2)/C=C/C=C/C[C@@H](C)OC(=O)C[C@H]1OC(C)=O | 14.7% [at 42.5 µM] | 
Cc1c(Cl)cccc1[N+](=O)[O-] | 2.92% | 
O=C1c2ccccc2C(=O)C1c1ccc2ccccc2n1 | 35% [at 42.5 µM] | 
O=C(O)c1ccccc1[N+](=O)[O-] | 1.25% | 
Cc1c(-c2cccnc2)c2ccccc2n1CCCCC(=O)O | 0.805% | 
CCCCCCCCCCCCN1CCOCC1 | -8.45% | 
CC1(C)[C@@H]2CC[C@]3(C2)[C@@H]1C(=O)CCC3(C)C | 1.14% | 
CCOc1ccc(NC(C)=O)cc1N | 51.5% | 
CCCCCC1CCC(=O)O1 (stereo not given) | -2.63% | 
Cc1c(Nc2ncccc2C(=O)O)cccc1C(F)(F)F | -21.8% [at 42.5 µM] | 
Sc1nc(S)nc(S)n1 | -10.9% [at 42.5 µM] | 
CCCC(=O)OCc1ccccc1 | 0.837% | 
O=C(O)c1c2ccccc2cc2ccccc12 |  | 13.6 µM (active)
CCC(C)C1N=C(C)C(C)S1 (stereo not given) | -1.88% | 
CCCCCCC/C=C/C=O | -11.3% | 
CCCCCCCCCCCCCCCCN | 7.43% [at 42.5 µM] | 
